Laboratory results published in PubChem BioAssay AID651724 (National Center for Advancing Translational Sciences (NCATS), 2012).
Among all 340,000 compounds or so, about 1,700 (0.5%) were called active. Another 2% or so got no clear call; they are omitted. This excerpt belongs to a sample that is enriched for actives. Values without a mark were called inactive. Cut-off read from the data, not from the text of the source: active = activity change below about -65%; inconclusive = mostly about -30% to -63%; inactive = weaker than that.

The molecules below were run on CtBP / adenovirus E1A interaction (AlphaScreen) (assay: qHTS Assay for Inhibitors of the CtBP/E1A Interaction). Details: AlphaScreen GST-E1A/His-CtBP binding, 1536-well; active compounds read low.
Source text: Carboxyl-terminal binding protein (CtBP) is a co-repressor for many transcription factors. […] Our studies have shown that CtBP is overexpressed in multiple human cancers, including lung, breast, and head and neck cancers. In particular, it is over-expressed in 50% of primary lung cancer and 90% of metastatic lesions. CtBP suppresses epithelial-specific genes as well as genes critical for apoptosis, providing the underlying molecular mechanism for its role in tumorigenesis. […] Based on the above data, we hypothesize that 1) CtBP suppresses the pro-apoptotic and epithelial genes, therefore overexpressed CtBP in human cancer cells increases EMT and cancer survival; 2) decreasing CtBP's function represents a targeted therapy for lung cancer and potentially multiple cancer types. As a co-repressor, CtBP binds to E1A and other transcription factors through a conserved peptide motif to carry out its action. Inhibiting this interaction using small molecules can potentially serve as effective cancer therapeutics.
To this end, we have developed a homogenous AlphaScreen assay targeting the CtBP/E1A interaction. We performed a large scale HTS of the Molecular Libraries Small Molecule Repository (MLSMR) to identify inhibitors of the CtBP/E1A interaction as potential anti-cancer therapeutics. Compounds identified can also be used as chemical probes to better understand the biological functions of CtBP.
NIH Chemical Genomics Center [NCGC]
NIH Molecular Libraries Probe Centers Network [MLPCN]
Assay Submitter (PI): Rui Zhao, University of Colorado Denver
The first step of the 5uL AlphaScreen assay is to dispense assay buffer (50 mM Tris, pH 8.0, 300 mM NaCl, 0.05% BSA, 0.02% Tween 20, 1 mM TCEP) into a Greiner 1536 white solid bottom microtiter plate (789175-F). Five microliters is added to Column 1, 4 uL is added to Column 2 and 3 uL is added to Columns 3 through 48. A 5X protein solution (125 nM GST-E1A protein + 125 nM His-tagged CtBP protein) is mixed and 1 uL is dispensed to Columns 3-48. Using a 1536 pintool, 23 nL of compound is transferred to the assay plate and the plate is incubated with a lid at 37 deg C in the dark for two hours. A solution of 5X AlphaScreen beads is mixed (50 ug/mL Glutathione linked donor beads + Nickel chelated acceptor beads) and 1 uL is dispensed to Columns 2-48. The assay plate is incubated for one hour, with a lid, at 37 deg C in the dark. The plate is read using a Perkin Elmer Envision using an AlphaScreen protocol.
% is set by controls: 0 for no effect and ±100 for the full control effect.

Compound | activity change
NC(c1ccccc1)c1csc(NC(=O)Nc2cccc(C(F)(F)F)c2)n1 (configuration not stated) | -14.2%
O=c1ccc2c(-c3ccccc3S(=O)(=O)O)c3ccc(O)c(O)c3oc-2c1O | -78.5% (active)
Cc1cc(C)nc(N/N=C/c2c(CO)cnc(C)c2O)n1 | -85.2% (active)
Cc1cccc(C)c1NC(=O)CN1CCN(c2ccc(F)cc2)CC1 | -4.18%
Nc1nonc1-n1nnc(C(=O)N/N=C/c2ccccc2O)c1CN1CCCC1 | -92.6% (active)
CCOC(=O)N1CCN(C(c2ccnc3ccccc23)c2nnnn2-c2c(C)cccc2C)CC1 (configuration not stated) | 0%
CSc1ccc(CN2CCC2(C)C(=O)NCc2ccccc2Br)cc1 (configuration not stated) | -8.98%
O=C(Nc1ccc(Cl)c(C(F)(F)F)c1)C1Cc2c(-c3ccccc3Oc3ccccc3)ccnc2O1 (configuration not stated) | -3.42%
O=S1(=O)CCN(Cc2ccccc2)CC1 | 7.73%
Oc1ccc2ccccc2c1N=Nc1nccs1 | -93.9% (active)
Oc1c(C(c2ccccn2)N2CCOCC2)ccc2cccnc12 (configuration not stated) | -81.3% (active)
O=S(=O)(c1cccc(C(F)(F)F)c1)N1c2ccccc2-n2cccc2C1c1cccnc1 (configuration not stated) | 1.4%
COc1ccc(C/C(C)=N/NC(=O)c2cc(C)oc2C)cc1 | 8.03%
CSCCC(c1nnnn1Cc1ccccc1)N1CCN(C/C=C/c2ccccc2)CC1 (configuration not stated) | -18.4%
CCCOc1ccc(F)cc1-c1cc(C(=O)NCc2ccc(F)cc2)[nH]n1 | 0%
COc1ccc(/C=N/N(C)C2=NS(=O)(=O)c3ccccc32)cc1OC | -89.3% (active)
O=C(COc1ccccc1F)NC1CC1 | 8.72%
C[C@H]1CN([C@@H](C)CO)S(=O)(=O)c2ccc(Br)cc2O[C@H]1CN(C)C(=O)c1cnccn1 | 0.784%
COc1ccc(/C=N/NC(=O)c2ccncc2)cc1CN1CCCc2ccccc21 | 13.2%

Compound | activity change
CCOC(=O)c1nc(Nc2ccc(C(=O)OC)cc2)c2ccccc2n1 | -86.6% (active)
O=C(Nc1ccccc1)Oc1cccc2cccnc12 | -90.3% (active)
CCCCCNC(=O)Cc1ccc(OC)cc1 | 12.5%
COc1cncc(-c2cnc3sc(NCCc4ccccn4)nn23)c1 | -68.3% (active)
O=[N+]([O-])c1cccc(S(=O)(=O)NCc2ccccn2)c1 | 1.03%
C[C@@H]1CN([C@@H](C)CO)C(=O)CCCn2nncc2CO[C@H]1CN(C)C(=O)Nc1ccc(C(F)(F)F)cc1 | -18.9%
COc1cccc(C(NC(C)=O)c2nc(-c3cnc4ccccc4c3)cs2)c1 (configuration not stated) | -20.3%
O=[N+]([O-])c1ccccc1S(=O)(=O)Nc1cccc2cccnc12 | -78.7% (active)
CCCCOCCCNC(=O)C[C@@H]1C[C@@]2(C(=O)OC)CCCCC=C2N(CCC2=CCCCC2)C1=O | -1.56%
Fc1cccc(Cc2c(-c3ccc(Cl)cc3)nc3ccc(Cl)cn23)c1 | 0%
COc1ccc(-c2coc3c(C(=O)NC(C)C)cccc23)c(C)c1 | -12.9%
O=C(NCc1ccco1)c1cccn2c(=O)c3c4c(sc3nc12)CCCC4 | -12.2%
CC(C)NC(=O)C1(C)CCCCCN1C(=O)c1ccc(-c2ccccc2)cc1 (configuration not stated) | -11.1%
Cc1ccc(-n2c(SCC(=O)NCCC3=CCCCC3)nc3n[nH]c(C)c3c2=N)cc1Cl | -20.7%
O=C(NCCc1ccco1)c1nn(Cc2ccccc2)c(=O)c2ccccc12 | -2.1%
Cc1cc(Nc2ccc(C(=O)N3CCCCC3)cc2)c2cccc(C)c2n1 | 1.83%
CCOC(=O)N1CCN(C(=O)C(C)NC(=O)c2ccco2)CC1 (configuration not stated) | -2.35%
O=C(NCCCc1ccccc1)C(=O)NCC1OCCN1S(=O)(=O)c1ccccc1 (configuration not stated) | 22.6%
Cc1ccc(C(=O)NC(=S)NCCN2CCOCC2)cc1 | -5.38%

Compound | activity change
CC1(C(=O)NS(=O)(=O)c2ccc3ccccc3c2)CCN1C(=O)C1(c2ccc(Cl)cc2)CCC1 (configuration not stated) | -4.19%
COc1ccc(Cc2nnc(SCC(=O)Nc3ccc(C)c(Cl)c3)[nH]c2=O)cc1 | -19.5%
CCN1CCN(C(c2cccnc2)c2cc(Cl)c3cccnc3c2O)CC1 (configuration not stated) | -99.3% (active)
COc1ccc(CCCNC(=O)C2Cc3c(-c4cccc(C(N)=O)c4)ccnc3O2)cc1 (configuration not stated) | -0.248%
CNc1cncc(-c2ccc(NS(C)(=O)=O)cc2)n1 | 0.0496%
CCN(CC)C(=O)C1=C(C)N(Cc2ccc(F)cc2)C(=O)C(CC(=O)NCc2cccc3ccccc23)C1 (configuration not stated) | -2.72%
S=c1[nH]nc(-c2cccs2)n1/N=C/c1cccs1 | 0%
CCCCCCCCN1C(=O)[C@H](CC(=O)NCc2cccc3ccccc23)C[C@@]2(C(=O)OC)CCCCC=C12 | -7.91%
COC(=O)[C@@]12C[C@@H](CC(=O)N3CCC(c4ccccc4)CC3)C(=O)N(Cc3ccccc3)C1=CCC(C)(C)C2 | 0.365%
CC(=O)Nc1cccc(-c2ccnc3c2CC(C)(C(=O)NCc2ccccc2)O3)c1 (configuration not stated) | 0.959%
CN(Cc1cn(Cc2ccc(C(F)(F)F)cc2)nn1)C1CN(Cc2cn(Cc3ccc(C(F)(F)F)cc3)nn2)S(=O)(=O)C1 (configuration not stated) | 3.64%
O=C(Nc1ccc(C(=O)O)cc1)/C(=C/c1ccc([N+](=O)[O-])cc1)NC(=O)c1ccccc1 | -2.48%
Cc1ccccc1C#CC1=CC(=O)CC(C)(C)C1 | 5.53%
COc1c(O)ccc2c1CN1CCc3cc4c(cc3C1C2)OCO4 (configuration not stated) | -66.6% (active)
COc1ccc([C@H]2CC(=O)C[C@@H](CCn3cc(CC4CCCC4)nn3)O2)cc1 | -3.9%
COC(=O)C1=CN(c2c(C)cc(C)cc2C)C(N)=C(C#N)C1c1cccc(F)c1 (configuration not stated) | 3.08%
Cc1cc(O)ccc1-c1cc(C(=O)NCc2cc(C(F)(F)F)cc(C(F)(F)F)c2)[nH]n1 | 0.488%
Cc1cc(Cl)ccc1-c1nc(NCCN(C)C)nc2ccsc12 | -3.67%
CC(C)c1cccc(C(C)C)c1Nc1cn[nH]c1 | -13.7%
